Source: PubChem BioAssay
In the library only some 2.1% were active in any assay of this set; here they are far more common.
aSyn UTR inh = 5' untranslated region of α-synuclein, MLPCN primary screen. alpha-synuclein 5'UTR reporter, inhibitor activity. inhibition, % (tested at 7.5 µM). 300,000 compounds, 0.82% hits. AID 1813; in the data active = inhibition above about 60%; inconclusive = no clear call, values can overlap the other calls;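 also: H4 neuroglioblastoma cells stably carrying SNCA 5'UTR luciferase fusion; 0% = DMSO wells and 100% = positive control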
KLF5 inhibitor = suppresses KLF5 promoter-driven expression; DLD-1 KLF5 promoter-luciferase reporter, luminescence; inhibition, % at 5 µM; 290,000 compounds, 0.23% hits;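 active = inhibition above a per-plate limit of that plate's mean compound inhibition plus 3 SD, cut at about 60% in these data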;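 also: 0% = DMSO wells and 100% = LY294002 at 200 µM; higher means less KLF5 promoter-driven luciferase light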
Ba/F3 V617F tox = reduce viability of Ba/F3 cells dependent on JAK2V617F; Ba/F3 EpoR-JAK2V617F viability, ATP luminescence; inhibition, % at 5.6 µM; 220,000 compounds, 1.1% hits;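 active = inhibition above the campaign mean plus 3 SD over all tested compounds, cut at about 24% in these data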;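 also: cytokine-independent growth of Ba/F3 cells driven by EpoR plus mutant JAK2; 0% = DMSO-treated cells and 100% = JAK inhibitor I control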
IEC-6 cytotox = IEC-6 cytotoxicity, counter-screen for KLF5 inhibitors; luminescence viability; inhibition, % at 5 µM; 290,000 compounds, 0.78% hits;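 also: 0% = plate median of test compound wells and 100% = cytotoxic reference compound wells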
BaF3 tox = parental Ba/F3 viability inhibition as JAK2V617F counter-screen; CellTiter-Glo ATP luminescence; inhibition, % at 5.6 µM; 220,000 compounds, 1.1% hits;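 active = inhibition above a per-campaign cutoff, the mean inhibition of all tested compounds plus 3 SD, cut at about 27% in these data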;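 also: 0% = DMSO wells and 100% = JAK Inhibitor I control wells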
APP 5UTR inh = APP translation inhibition; 190,000 compounds, 0.82% hits; inhibition, % at 2 µM; AID 1285; SH-SY5Y APP 5'UTR-luciferase reporter, luminescence;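 active = inhibition above a set limit, derived from the sample mean plus 3 SD, cut at about 45% in these data; inconclusive = one replicate passes the limit while the other fails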
BaF3 tox 2 = counter-screen for JAK2V617F inhibitors: parental Ba/F3 viability inhibitors; shares compounds with Ba/F3 V617F tox; CellTiter-Glo luminescence; cells kept alive by added IL-3; inhibition, % at 5.6 µM; 580 compounds, 31% hits; AID 1520;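 active = cell growth inhibition above the hit limit set in the earlier mutant JAK2 cell screen, cut at about 27% in these data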;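 also: plate controls were DMSO-treated cells for no effect and JAK Inhibitor I control wells for full effect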
JAK2V617F conf = confirmation: loss of viability in JAK2V617F-dependent Ba/F3 cells | 580 compounds, 66% hits | shares compounds with Ba/F3 V617F tox | AID 1521 | inhibition, % at 5.6 µM | Ba/F3 EpoR-JAK2V617F viability, CellTiter-Glo luminescence;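 active = mean inhibition above the hit cutoff derived in the earlier primary screen, cut at about 25% in these data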;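 also: 0% = DMSO-treated cells and 100% = JAK inhibitor I control wells; higher means lower luminescence from reduced cell ATP and viability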
IEC-6 tox confirm = IEC-6 cytotoxicity, confirmation assay | shares compounds with IEC-6 cytotox | IEC-6 rat intestinal epithelial viability, luminescence | inhibition, % at 5 µM | 1,900 compounds, 63% hits | AID 1907;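 also: 0% = vehicle and 100% = reference cytotoxic drug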
* marks the source's active call; other numbers are inactive results; i = inactive; ? = inconclusive; nt = no result shown. Rule as the data show it, unless noted: active = inhibition above about 22%; inactive = the rest.

SMILES	aSyn UTR inh	KLF5 inhibitor	Ba/F3 V617F tox	IEC-6 cytotox	BaF3 tox	APP 5UTR inh	BaF3 tox 2	JAK2V617F conf	IEC-6 tox confirm
Cc1ccc(C)c(N2CCN(CCCNC(=O)Cn3cccc3C(=O)c3ccccc3C)CC2)c1	27	-24	41*	15	2	-2	2	29*	nt
Cc1ccc2[nH]c(=O)c(CN(C(=O)c3cccc([N+](=O)[O-])c3)C(C)C)cc2c1	10	-1	-2	-3	-3	nt	nt	nt	nt
CCc1c(C)nc2ncnn2c1Nc1ccc(C)cc1	14	-14	nt	10	nt	nt	nt	nt	nt
O=C(CCl)N=c1sccn1Cc1cccc2ccccc12	2	-15	102*	92*	5	13	24	99*	17
Cc1cc(C)n(CCCNC(=O)CCNS(=O)(=O)c2ccccc2C(F)(F)F)n1	-13	-34	nt	-4	nt	nt	nt	nt	nt
COc1cc(/C=C/c2nc3ccccc3c(=O)[nH]2)ccc1OC(F)F	-195	-127	nt	-1	nt	nt	nt	nt	nt
O=C(CCl)N(C/C=C/c1ccccc1)c1ccc2c(c1)OCCO2	-81	-25	40*	4	5	-19	20	94*	nt
CCC(=O)N1CCN(c2ccc(NC(=O)c3ccc([N+](=O)[O-])o3)cc2)CC1	?	4	34*	97*	-14	48*	45*	95*	51*
Cc1cc2[nH]c3c(c[n+](C)c4ccccc34)c2cc1C	101*	58	33*	65*	4	83*	15	92*	55*
Cc1ccccc1CN1C(=O)CSc2ccc(C(=O)N3CCOCC3)cc21	8	-32	33*	1	12	8	-1	-1	nt
C/C(=N\N=C(N)N)c1cc(Cl)ccc1Cl	65*	-3	44*	31*	8	-26	-4	23	7
CCC(CC)C(=O)c1c[nH]c(C(=O)O)c1	25	-4	4	10	1	-1	nt	nt	nt
O=C(CNC(=O)c1ccccc1Br)N/N=C/c1ccccc1O	4	-15	3	4	5	16	nt	nt	nt
O=S(=O)(NCc1ccccc1)NCc1cccc(C(F)(F)F)c1	-1	1	0	-2	6	-23	nt	nt	nt
O=C1N(c2ccccc2)C[C@@H]2C[C@@H](c3cc4ccccc4o3)N3CCC[C@@]123	i	54	101*	38*	2	95*	107*	99*	97*
CCc1ccc(/C=N/NC(=O)c2cc(C3CC3)nc3ccccc23)s1	15	27	42*	34*	22	44	63*	95*	54*
Cc1c(C#N)c(NC(=O)CCl)n(Cc2ccccc2)c1C	7	-8	31*	3	2	10	48*	98*	nt
Brc1ccc(-c2noc(-c3ccccn3)n2)o1	-2	-92	nt	1	nt	nt	nt	nt	nt
NC(N)=Nc1cc2ccccc2c2ccccc12	-23	-13	28*	9	9	nt	3	33*	nt
CN1/C(=C\C=C(/C#N)C(=O)Nc2ccccc2F)C(C)(C)c2ccccc21	25	-39	-1	1	7	-18	nt	nt	nt
O=C(Nc1ccc(NC(=O)c2ccco2)c(Cl)c1)c1ccccc1	-99	-71	-4	-4	4	-45	nt	nt	nt
CCN(CC)CCNC(=O)c1ccc(NC(=O)C2CCN(c3ncnc4sc(C)c(C)c34)CC2)cc1	-34	-39	nt	-8	nt	nt	nt	nt	nt
COc1ccc(CCn2c(N)c(C(=O)NCc3ccco3)c3nc4ccccc4nc32)cc1OC	-51	-5	-2	-3	3	9	nt	nt	nt
COc1ccc(NC(=O)/C(Cl)=C(/Cl)S(=O)(=O)Cc2ccc(C)cc2)cn1	7	28	33*	23*	5	86*	88*	98*	43*
CC(C)C(C)NC(=O)COc1ccc(S(=O)(=O)N2CCOCC2)cc1Cl (stereo unspecified)	-2	7	2	3	4	-3	nt	nt	nt
SMILES	aSyn UTR inh	KLF5 inhibitor	Ba/F3 V617F tox	IEC-6 cytotox	BaF3 tox	APP 5UTR inh	BaF3 tox 2	JAK2V617F conf	IEC-6 tox confirm
CC1(C)CC(=O)C2=C(C1)N(CC1CCCO1)C(=O)C2(O)C(F)(F)F (stereo unspecified)	-8	-9	-4	1	2	-7	nt	nt	nt
Cc1ccc(C(=O)c2ccc(O)cc2)cc1C	nt	-46	-2	2	-2	-26	nt	nt	nt
O=C(N/N=C/c1ccccc1Cl)c1[nH]c2ccc(Br)cc2c1-c1ccccc1	71*	13	47*	56*	21	96*	88*	100*	70*
CC(C)Oc1ccc(CN=C(N)N=C(N)N)cc1Cl	14	-27	30*	-9	2	-7	40*	65*	nt
BrC(=C\c1ccccc1)/C=N/n1cnnc1	-36	20	65*	75*	-11	79*	55*	96*	26*
COc1ccc(CN(CC(=O)NCc2ccco2)C(=O)CNS(=O)(=O)c2ccc(C)cc2)cc1	3	9	nt	6	nt	nt	nt	nt	nt
CC(C)OCCCNC(=O)c1cn(C)c2ccc(S(=O)(=O)N3CCCC3)cc2c1=O	20	-21	nt	1	nt	nt	nt	nt	nt
CS(=O)(=O)c1nc(-c2ccco2)cc(C(F)(F)F)n1	-76	-8	42*	25*	21	0	8	70*	36*
O=C(Nc1cccc(Cl)c1N1CCCC1)c1ccc([N+](=O)[O-])o1	nt	-13	-2	-8	-2	-18	nt	nt	nt
CC(SCc1ccccc1)C(=O)Nc1ccc(F)cc1 (stereo unspecified)	-36	-22	1	-1	5	-4	nt	nt	nt
Cc1ccc(S(=O)(=O)N2CCOC23CCN(C(=O)C(=O)NCc2ccccc2)CC3)cc1	-8	nt	nt	nt	nt	nt	nt	nt	nt
Cc1nn2c(NCc3ccccn3)c3c(nc2c1-c1ccccc1)CCC3	5	27	48*	95*	11	nt	10	59*	15
OC1(c2ccc(Cl)cc2)CCN(Cc2cn[nH]c2-c2ccc(F)cc2)CC1	?	-13	45*	43*	3	nt	18	34*	26*
CC(=O)Oc1ccc(OC(C)=O)c(SCCCCCCl)c1	-60	-28	85*	1	4	83*	102*	97*	nt
CN1CCN(Cc2cc(COCc3ccccc3)c3cccnc3c2O)CC1	99*	20	38*	5	16	72*	5	29*	nt
CCc1nnc(N/N=C/c2ccccc2Cl)n1N	-10	39	25*	100*	24	6	-4	-2	-6
CNc1nc(-c2ccccn2)nnc1-c1ccccc1	-9	-49	-3	9	0	11	nt	nt	nt
COc1cccc(-c2cc(C(F)(F)F)n3nc(N)nc3n2)c1	26	-5	1	4	2	10	nt	nt	nt
